Assays:
Test in all cases: log2 ratio of Biotin-Ahx-Ub-VS probe labelling (fragment/DMSO); higher = less target engagement (more negative = stronger competition), active = hit call of the paper (q ≤ 0.05, log2 ratio ≤ -1)
Conditions in all cases: compound concentration: 200 uM; treatment time: 3 h
[1] = target: USP34 (UniProt Q70CQ2)
Method in brief: (§1)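 HEK293T lysate in Tris/CHAPS/IGEPAL buffer with protease inhibitors (495 µg per sample) was given fragment at 200 µM or vehicle for 3 h, in triplicate. It then received Biotin-Ahx-Ub-VS at 0.5 µM final for 1 h. Labelled DUBs were NeutrAvidin-enriched, digested with LysC and trypsin, and run by diaPASEF LC-MS/MS. Values are average log2 fragment/vehicle ratios by unpaired t-test on global-median-normalised Spectronaut quantities of proteins with ≥2 unique peptides.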

[2] = target: T1, USP36 (UniProt Q9P275)
T1 sequence (whole entry): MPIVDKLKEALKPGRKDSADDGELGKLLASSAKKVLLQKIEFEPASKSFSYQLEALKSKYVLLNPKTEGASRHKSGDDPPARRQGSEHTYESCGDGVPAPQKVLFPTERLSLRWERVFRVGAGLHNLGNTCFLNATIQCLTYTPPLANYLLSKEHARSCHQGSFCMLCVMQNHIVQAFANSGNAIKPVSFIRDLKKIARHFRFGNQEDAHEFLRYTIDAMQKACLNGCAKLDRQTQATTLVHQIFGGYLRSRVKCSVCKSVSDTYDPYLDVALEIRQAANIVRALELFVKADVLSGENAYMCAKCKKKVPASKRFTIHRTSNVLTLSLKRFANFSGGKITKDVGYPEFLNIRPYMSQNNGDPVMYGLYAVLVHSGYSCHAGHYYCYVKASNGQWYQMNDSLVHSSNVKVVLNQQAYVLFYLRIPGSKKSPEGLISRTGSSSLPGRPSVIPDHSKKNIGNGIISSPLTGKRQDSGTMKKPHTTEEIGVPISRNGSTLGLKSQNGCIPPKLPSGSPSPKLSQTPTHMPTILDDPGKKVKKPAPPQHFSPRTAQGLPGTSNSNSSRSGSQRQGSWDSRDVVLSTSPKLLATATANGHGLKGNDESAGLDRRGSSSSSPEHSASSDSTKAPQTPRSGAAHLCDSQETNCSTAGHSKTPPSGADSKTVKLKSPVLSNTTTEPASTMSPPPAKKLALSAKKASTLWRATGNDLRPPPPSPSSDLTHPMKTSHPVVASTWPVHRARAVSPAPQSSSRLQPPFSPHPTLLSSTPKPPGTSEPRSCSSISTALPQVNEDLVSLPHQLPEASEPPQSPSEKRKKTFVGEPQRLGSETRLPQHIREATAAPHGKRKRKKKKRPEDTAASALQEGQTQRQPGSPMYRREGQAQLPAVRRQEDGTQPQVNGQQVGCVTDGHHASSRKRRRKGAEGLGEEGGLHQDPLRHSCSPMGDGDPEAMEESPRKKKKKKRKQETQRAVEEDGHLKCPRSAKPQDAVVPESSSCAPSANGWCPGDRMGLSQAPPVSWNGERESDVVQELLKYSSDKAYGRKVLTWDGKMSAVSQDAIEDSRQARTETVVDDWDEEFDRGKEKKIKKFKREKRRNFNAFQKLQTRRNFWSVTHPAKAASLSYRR
Method in brief: as §1

[3] = target: T2, USP38 (UniProt Q8NB14)
T2 sequence (whole entry): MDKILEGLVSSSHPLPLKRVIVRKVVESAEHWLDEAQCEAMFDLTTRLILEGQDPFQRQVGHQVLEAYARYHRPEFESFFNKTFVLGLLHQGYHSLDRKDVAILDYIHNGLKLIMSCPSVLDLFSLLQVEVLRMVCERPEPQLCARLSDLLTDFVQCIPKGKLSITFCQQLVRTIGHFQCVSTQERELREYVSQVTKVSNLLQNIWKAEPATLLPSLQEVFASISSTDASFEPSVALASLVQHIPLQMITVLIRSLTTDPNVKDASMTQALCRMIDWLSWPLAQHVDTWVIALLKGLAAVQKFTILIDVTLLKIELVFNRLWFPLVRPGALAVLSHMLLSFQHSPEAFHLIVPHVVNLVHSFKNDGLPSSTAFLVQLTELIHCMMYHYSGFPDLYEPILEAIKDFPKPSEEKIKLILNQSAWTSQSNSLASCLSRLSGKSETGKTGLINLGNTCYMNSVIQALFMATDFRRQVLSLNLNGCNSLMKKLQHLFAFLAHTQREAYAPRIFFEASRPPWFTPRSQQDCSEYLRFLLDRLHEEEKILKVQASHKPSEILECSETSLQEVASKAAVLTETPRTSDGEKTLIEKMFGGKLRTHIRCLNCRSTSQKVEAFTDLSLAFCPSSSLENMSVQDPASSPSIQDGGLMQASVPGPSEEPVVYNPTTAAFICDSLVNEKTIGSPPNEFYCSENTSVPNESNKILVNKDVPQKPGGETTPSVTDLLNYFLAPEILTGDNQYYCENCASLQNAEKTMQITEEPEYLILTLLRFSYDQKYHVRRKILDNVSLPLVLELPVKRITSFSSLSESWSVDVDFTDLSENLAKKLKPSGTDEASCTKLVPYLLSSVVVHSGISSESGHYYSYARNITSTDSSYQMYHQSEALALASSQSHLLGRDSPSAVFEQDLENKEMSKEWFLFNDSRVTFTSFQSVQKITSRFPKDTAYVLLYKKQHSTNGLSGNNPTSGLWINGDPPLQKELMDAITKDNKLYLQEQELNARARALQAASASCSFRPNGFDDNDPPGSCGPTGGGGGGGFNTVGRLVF
Method in brief: as §1

[4] = target: T3, USP39 (UniProt Q53GS9)
T3 sequence (whole entry): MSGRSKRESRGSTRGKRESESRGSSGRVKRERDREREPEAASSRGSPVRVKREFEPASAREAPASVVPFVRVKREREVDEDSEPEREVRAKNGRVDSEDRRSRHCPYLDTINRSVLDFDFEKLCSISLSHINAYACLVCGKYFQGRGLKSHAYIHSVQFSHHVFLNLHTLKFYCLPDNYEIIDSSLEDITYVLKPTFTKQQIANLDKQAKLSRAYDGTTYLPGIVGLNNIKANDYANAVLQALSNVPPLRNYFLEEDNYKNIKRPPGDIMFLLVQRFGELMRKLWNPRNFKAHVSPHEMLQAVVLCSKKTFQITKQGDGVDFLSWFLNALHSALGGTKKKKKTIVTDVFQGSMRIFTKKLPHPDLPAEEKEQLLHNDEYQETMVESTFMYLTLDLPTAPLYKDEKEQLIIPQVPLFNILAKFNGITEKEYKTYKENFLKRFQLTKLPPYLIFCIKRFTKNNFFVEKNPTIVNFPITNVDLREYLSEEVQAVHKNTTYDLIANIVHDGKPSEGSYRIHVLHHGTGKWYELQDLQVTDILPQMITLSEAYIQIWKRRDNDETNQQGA
Method in brief: as §1

[5] = target: T4, USP4 (UniProt Q13107)
T4 sequence (whole entry): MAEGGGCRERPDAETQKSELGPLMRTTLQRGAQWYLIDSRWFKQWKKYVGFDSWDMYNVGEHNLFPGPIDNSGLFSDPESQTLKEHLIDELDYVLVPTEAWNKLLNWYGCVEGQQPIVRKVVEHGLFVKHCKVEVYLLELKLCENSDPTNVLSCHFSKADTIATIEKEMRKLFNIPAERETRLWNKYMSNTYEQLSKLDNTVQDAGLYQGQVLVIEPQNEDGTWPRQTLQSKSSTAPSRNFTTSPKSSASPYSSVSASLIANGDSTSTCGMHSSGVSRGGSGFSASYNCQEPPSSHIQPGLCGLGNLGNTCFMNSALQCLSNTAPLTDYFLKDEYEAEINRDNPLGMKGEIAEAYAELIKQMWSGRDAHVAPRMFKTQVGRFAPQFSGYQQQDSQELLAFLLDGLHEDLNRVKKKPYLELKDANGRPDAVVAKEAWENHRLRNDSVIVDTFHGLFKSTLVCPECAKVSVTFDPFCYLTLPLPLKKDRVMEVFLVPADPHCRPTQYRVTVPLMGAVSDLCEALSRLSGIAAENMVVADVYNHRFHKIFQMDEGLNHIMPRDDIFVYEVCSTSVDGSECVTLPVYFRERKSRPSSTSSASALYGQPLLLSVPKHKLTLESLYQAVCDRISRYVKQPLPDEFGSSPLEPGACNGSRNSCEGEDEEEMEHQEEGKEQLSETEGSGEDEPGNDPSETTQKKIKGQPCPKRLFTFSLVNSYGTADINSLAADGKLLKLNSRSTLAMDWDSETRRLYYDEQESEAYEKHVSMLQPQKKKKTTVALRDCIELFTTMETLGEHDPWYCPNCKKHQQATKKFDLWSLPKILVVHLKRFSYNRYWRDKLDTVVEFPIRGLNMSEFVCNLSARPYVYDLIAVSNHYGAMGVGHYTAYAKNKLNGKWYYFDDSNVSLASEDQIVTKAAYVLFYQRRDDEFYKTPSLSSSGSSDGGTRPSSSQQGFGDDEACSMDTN
Method in brief: as §1

Measured: log2 ratio of Biotin-Ahx-Ub-VS probe labelling

USP34, sequence (Q70CQ2 whole entry, the tested form may be a part): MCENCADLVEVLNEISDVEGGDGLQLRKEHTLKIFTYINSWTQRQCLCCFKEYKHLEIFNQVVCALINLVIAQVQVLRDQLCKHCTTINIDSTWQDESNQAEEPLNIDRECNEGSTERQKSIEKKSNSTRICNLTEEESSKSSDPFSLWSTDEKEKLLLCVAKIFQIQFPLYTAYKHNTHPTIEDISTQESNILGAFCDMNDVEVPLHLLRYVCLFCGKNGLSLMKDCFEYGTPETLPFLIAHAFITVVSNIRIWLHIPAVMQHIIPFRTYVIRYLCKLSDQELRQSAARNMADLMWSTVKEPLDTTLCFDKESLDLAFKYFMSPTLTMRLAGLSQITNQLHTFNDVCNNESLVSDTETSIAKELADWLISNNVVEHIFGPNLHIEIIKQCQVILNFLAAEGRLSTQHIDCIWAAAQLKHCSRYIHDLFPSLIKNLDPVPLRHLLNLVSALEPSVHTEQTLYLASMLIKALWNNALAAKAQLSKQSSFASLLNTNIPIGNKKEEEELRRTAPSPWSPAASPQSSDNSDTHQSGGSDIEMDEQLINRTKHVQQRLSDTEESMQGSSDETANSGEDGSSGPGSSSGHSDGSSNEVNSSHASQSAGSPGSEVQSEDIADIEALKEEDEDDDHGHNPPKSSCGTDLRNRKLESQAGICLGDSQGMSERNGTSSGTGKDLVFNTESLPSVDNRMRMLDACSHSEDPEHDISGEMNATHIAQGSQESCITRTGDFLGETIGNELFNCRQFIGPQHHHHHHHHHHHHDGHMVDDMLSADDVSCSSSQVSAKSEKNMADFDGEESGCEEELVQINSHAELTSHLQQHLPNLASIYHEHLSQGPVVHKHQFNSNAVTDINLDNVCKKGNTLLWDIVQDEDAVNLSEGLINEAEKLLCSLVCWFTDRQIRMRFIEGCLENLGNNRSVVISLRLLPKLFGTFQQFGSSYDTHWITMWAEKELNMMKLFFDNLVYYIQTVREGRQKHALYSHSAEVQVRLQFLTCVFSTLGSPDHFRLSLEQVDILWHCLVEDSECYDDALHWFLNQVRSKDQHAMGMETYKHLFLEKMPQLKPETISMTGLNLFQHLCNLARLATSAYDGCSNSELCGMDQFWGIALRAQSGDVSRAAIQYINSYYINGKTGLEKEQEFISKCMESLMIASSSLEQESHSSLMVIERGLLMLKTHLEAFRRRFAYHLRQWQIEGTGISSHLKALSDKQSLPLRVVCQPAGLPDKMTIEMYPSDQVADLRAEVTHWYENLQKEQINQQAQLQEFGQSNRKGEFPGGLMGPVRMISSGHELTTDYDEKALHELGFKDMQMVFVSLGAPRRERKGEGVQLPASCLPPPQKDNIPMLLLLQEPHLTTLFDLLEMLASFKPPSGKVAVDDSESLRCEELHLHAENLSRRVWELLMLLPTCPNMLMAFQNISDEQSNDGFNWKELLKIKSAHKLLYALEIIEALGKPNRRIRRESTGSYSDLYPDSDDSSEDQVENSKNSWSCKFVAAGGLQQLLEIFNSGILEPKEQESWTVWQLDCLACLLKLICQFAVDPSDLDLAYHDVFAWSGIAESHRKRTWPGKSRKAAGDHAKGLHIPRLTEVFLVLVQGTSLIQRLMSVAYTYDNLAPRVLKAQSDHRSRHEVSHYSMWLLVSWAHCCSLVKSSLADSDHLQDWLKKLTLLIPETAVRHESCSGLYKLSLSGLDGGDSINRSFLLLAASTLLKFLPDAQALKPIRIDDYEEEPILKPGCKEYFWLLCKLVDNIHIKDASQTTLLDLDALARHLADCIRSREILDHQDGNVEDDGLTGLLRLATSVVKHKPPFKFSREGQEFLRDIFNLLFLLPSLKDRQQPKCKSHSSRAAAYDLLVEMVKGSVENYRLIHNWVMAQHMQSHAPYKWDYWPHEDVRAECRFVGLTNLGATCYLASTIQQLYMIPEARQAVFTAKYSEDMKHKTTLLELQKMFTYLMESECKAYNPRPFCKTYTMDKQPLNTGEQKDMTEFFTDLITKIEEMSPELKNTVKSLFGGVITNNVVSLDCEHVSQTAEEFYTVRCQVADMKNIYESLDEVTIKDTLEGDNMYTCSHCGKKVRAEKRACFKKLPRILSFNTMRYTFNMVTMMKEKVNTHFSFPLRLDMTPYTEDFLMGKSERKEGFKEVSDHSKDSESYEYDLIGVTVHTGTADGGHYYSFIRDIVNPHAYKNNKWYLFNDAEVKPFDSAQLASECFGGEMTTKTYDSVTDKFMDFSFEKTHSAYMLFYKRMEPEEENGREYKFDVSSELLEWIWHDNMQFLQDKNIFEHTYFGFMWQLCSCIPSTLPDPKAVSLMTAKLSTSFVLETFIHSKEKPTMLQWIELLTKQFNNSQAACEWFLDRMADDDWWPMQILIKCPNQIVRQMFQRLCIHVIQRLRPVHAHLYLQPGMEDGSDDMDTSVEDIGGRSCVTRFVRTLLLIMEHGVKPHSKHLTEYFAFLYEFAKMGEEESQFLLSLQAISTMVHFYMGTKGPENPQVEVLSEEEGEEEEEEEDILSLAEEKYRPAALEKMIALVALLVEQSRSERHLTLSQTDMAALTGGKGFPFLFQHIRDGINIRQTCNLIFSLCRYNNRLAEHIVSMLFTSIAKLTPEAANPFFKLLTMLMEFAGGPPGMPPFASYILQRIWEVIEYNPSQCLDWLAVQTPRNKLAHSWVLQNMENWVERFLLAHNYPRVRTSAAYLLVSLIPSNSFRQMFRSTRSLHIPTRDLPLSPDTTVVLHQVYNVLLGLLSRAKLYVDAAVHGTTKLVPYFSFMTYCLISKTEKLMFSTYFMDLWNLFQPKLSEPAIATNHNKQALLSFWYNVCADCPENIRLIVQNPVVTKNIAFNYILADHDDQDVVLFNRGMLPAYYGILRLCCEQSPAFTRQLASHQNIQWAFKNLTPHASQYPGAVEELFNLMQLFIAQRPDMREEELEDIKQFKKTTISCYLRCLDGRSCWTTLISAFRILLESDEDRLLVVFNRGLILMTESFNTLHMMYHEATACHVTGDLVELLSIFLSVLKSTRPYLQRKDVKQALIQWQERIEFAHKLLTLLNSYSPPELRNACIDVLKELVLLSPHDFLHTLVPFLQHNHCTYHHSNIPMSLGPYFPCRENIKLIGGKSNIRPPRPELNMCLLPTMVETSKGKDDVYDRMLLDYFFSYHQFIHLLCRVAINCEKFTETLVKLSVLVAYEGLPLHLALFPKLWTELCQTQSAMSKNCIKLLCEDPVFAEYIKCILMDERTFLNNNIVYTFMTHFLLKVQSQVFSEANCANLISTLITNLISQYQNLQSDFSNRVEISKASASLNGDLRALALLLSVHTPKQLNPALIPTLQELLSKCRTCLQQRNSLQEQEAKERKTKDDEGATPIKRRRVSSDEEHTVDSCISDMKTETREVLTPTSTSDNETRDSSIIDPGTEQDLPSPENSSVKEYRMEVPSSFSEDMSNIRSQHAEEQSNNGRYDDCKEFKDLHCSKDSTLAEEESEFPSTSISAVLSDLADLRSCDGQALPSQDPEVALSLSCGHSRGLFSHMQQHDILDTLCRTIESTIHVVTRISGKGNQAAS

C/C(=C\CNC(=O)CCl)c1cnn(C)c1.Cl
inactive: [1] -0.267 | [2] -0.266 | [3] -0.227 | [4] 0.0033 | [5] -0.395

— the supplement of paper PMC11732987, “Enantioselective OTUD7B fragment discovery through chemoproteomics screening and high-throughput optimisation” (Communications Chemistry, 2025)
